Assay results taken from the supplement of paper PMC6555819.

How the values were obtained:
Test in all cases: PBM binding z-score (relative to random genomic background probes); higher = stronger binding; sequences stand for … in GC…GCGATTGACAGCGTAGAATGAAGG
[1] = test system: RARb homodimer (NR concentration 270 nM)
Procedure, shortened: (§1)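 Random background probes are the reference for binding z-scores. These scores derive from regression-normalized fluorescence on custom Agilent 4×180K protein-binding microarrays incubated 1 h with ligand-free nuclear receptor dimers. Binding was detected with antibodies against each partner (one per run).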

[2] = test system: RARg:RXRa (NR concentration 270 nM, RXRa partner concentration 90 nM)
Procedure, shortened: as §1

[3] = test system: RARg homodimer (NR concentration 270 nM)
Procedure, shortened: as §1

[4] = test system: RXRa DBDmut IVT, anti-RXR (DBD mutation: RXRa K156A/R161A, NR concentration 90 nM)
Procedure, shortened: as §1

[5] = test system: RXRa homodimer (NR concentration 180 nM)
Procedure, shortened: as §1

[6] = test system: THRa:RXRa (NR concentration 90 nM, RXRa partner concentration 90 nM)
Procedure, shortened: as §1

[7] = test system: THRa homodimer (NR concentration 90 nM)
Procedure, shortened: as §1

[8] = test system: VDR homodimer (NR concentration 270 nM)
Procedure, shortened: as §1

Sequence	PBM binding z-score [1]	PBM binding z-score [2]	PBM binding z-score [3]	PBM binding z-score [4]	PBM binding z-score [5]	PBM binding z-score [6]	PBM binding z-score [7]	PBM binding z-score [8]
CCTTACGGGTCAAGGCTATAGCACGGGTGGTACG	2.91	4.66	4.36	0.343	5.14	2.39	-0.0277	0.575
GCAGATAGGTGAAACGCAGGTAACTCAGGGTGGC	0.000492	0.873	0.288	-0.635	0.592	1.32	-0.559	-0.593
GTACCAAGGTGAATAGGTCGTTTATGAGTAGGCG	1.75	2.69	1.2	0.0866	2	1.95	0.576	0.299
ATCGTAAGGTCGAGGTGAGTATAGAGAAAGGGAA	2.13	3	3.23	1.49	2.55	3.43	2.18	0.892
ACAGACAGGTGATGAAGGTAAATCAGGCTATCAT	0.0548	0.28	0.373	-0.384	0.316	0.885	-0.061	-0.34
TCTTGTAGATCTGCAGGTTAAGAAAGCTGGCCAA	0.11	-0.162	-0.524	0.681	0.267	0.319	-0.531	-0.245
ATCTCTAGGAAACCAAGTTCAGTGAATGCCGAAC	1.32	0.329	0.454	0.614	0.323	0.46	0.191	2.72
AGTCAAAGTTCAGGAAGAGGTAACGTAAAGCACG	3.02	5.33	4.81	2.79	2.93	2.91	0.341	1.81
GCGACTGGGGCAAAGCAGGGTACCATAAGGTTGG	0.665	0.296	0.341	-0.678	0.287	1.61	-0.383	-0.139
CCGACTGGGGCAGAAAGATTACCATACCATCCGG	-0.533	-0.183	0.217	-0.916	0.0291	-0.794	-0.569	-0.722
TCTAGCAGGCCAGAGGGTCACTCCAGAGGTACGG	2.59	2.1	1.86	-0.234	1.97	1.38	-0.258	0.403
ATCGAAAGGTCGTGAGGTGAGTATCCAGAAAGGC	2.99	4.59	3.92	1.15	5.24	3.28	1.55	0.852
GCTGCTAGGTCAACTGGTGGTCAGCTAAAGCTCG	3.61	5.52	5.36	1.53	2.88	3.02	0.794	0.0223
GCTGCTAGGTCAGGTTAGTCAGCTAACGGGTACG	2.62	2.89	3.82	0.579	1.17	2.36	0.56	0.0703
CGTCCAAGGTCAAAGGTCAGTGCAGAGATGACGG	5.5	8.65	8.11	4.2	10	4.76	3.26	4.12
CCTAGTTGGTCAAGGTCACACACGCTATAGGTAC	4.21	4.84	4.85	2.36	5	4.11	4.42	4.32
GCTAACAGGCCATTTGGGTCACTCAATGACGGGC	2.13	1.1	1.63	0.69	1.06	2.13	0.884	0.601
TAGCCTAGGTCATGCGGGCCCGTATAGTGTCGGC	2.9	3.77	4.19	0.324	3.06	3.06	1.33	0.149

Sequence	PBM binding z-score [1]	PBM binding z-score [2]	PBM binding z-score [3]	PBM binding z-score [4]	PBM binding z-score [5]	PBM binding z-score [6]	PBM binding z-score [7]	PBM binding z-score [8]
TCTCGGAGGACGCGAAGGTCAGAGCTTTCCAGAG	3.03	2.26	2.1	0.401	1.67	1.84	0.0235	0.488
ATCTCTAGGTAAGACTCAGTTCGGTGAAGAACGC	0.505	0.0648	0.192	0.349	-0.00788	0.483	0.697	0.648
CGTCCAAGATCAAGGTCAGTGAAAGAGACTCGAA	2.88	2.83	3.03	1.15	2.01	2.86	1.63	0.979
CCTAGTTGGACAAGGTCACACACGCTATAGGTAC	4.19	4.24	4.16	1.75	4.4	3.93	3.3	3.14
CAGCCTAGGTCAGGGCCAGTAGAGGAGGAACGTT	2.31	2.91	3.9	-0.543	1.35	1.88	0.411	0.169
GCGACTGGGGCATCAGCAGGTTGCCATAACTTAA	0.046	-0.0231	-0.244	-0.343	-0.273	-0.00785	-0.582	-0.425
TCTCCGAGGACACGAAAGGTCAGAGCTCGACATC	4.77	4.91	5.54	1.34	4.12	4.36	2.74	1.31
ATCGTAAGGTCGAAGGTGAGTATACCCACCCGAA	1.59	2.97	2.44	1.58	3.4	2.98	1.59	0.909
ACTTACGGGTCAACTAGGTTATAGCACGCGTATA	3.63	5.71	5.16	2.08	5.82	3.52	0.857	2.03
CCTCGGAGGACAACGGGAGGTCAGAGCTGCCAGA	3.43	3.93	3.4	-0.419	1.76	3.04	1.32	1.08
ACAGACTGGTGAGTGAAGGTAACTCAGCTGGACG	-0.42	-0.303	-0.112	-0.514	-0.182	0.0338	-0.517	-0.299
CGAACTAGGTCTTTGACAGGACAGTGAATAGTAA	0.139	0.112	0.193	0.262	-0.252	0.309	-0.0353	-0.305
CCTGCTAGGACATGGTCAGCTAATCTACAGTATG	-0.2	-0.204	0.478	0.385	-0.656	0.568	-0.28	-0.547
CCGACTGGGGCATAAGGTTATCATAAGCCAGCCC	1.53	1.8	0.973	-0.174	1.14	1.78	0.629	0.13
ACAGACAGGTGATGAGGGTAACTCAGGCTATCAT	0.681	0.294	0.502	-0.49	0.588	2.72	0.561	-0.088
TAAATGAGGTTAAAGATCAGGGAACGTGGCGTCG	1.22	2.58	1.64	1.2	4.01	3.09	0.733	1.12
CCTACTGGGCCATGGTCATTGATCAGTCAAAGCA	0.781	0.494	0.374	-1.27	-0.0481	0.0106	-0.543	-0.137
